Assay outcomes deposited in PubChem BioAssay by National Center for Advancing Translational Sciences (NCATS).
D1 antag: blocks dopamine activation of the human D1 receptor | 3.2% of 360,000 active | P21728 | activity change, negative = inhibition, % at 10 µM | HEK293 TREx D1 cells, calcium flux, dopamine EC80; active compounds read low; in the data active = activity change below about -30%; note: % is set by controls: 0 for no effect and ±100 for the full control effect
Target sequence (P21728 whole entry, looked up): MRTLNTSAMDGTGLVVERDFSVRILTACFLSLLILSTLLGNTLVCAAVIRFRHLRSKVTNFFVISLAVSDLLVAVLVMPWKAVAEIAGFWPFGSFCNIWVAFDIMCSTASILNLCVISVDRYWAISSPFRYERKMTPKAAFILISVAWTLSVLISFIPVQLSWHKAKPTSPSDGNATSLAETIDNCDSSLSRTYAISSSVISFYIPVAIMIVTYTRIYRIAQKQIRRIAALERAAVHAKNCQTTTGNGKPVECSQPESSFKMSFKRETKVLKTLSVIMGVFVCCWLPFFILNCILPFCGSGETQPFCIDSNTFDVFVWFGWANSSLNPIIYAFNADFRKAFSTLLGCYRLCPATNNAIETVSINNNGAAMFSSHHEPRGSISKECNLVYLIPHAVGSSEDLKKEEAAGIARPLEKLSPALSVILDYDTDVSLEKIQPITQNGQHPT
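HEK293 T-REx cells expressing inducible, force-coupled D1 receptor; no-wash Ca dye, 30–90 min RT. Cmpd → 180 s read at 1 Hz → EC80 DA → 180 s read.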
TRHR agonist: agonists of human TRH receptor. TRHR cells, calcium flux fluo-8, FDSS agonist mode. activation, % at 2 µM. AID 493084. 0.18% of 360,000 active; note: 0% is about no effect
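TRHR-expressing cells loaded with fluo-8 calcium dye; 23 nL library compound pin-transferred, kinetic FDSS fluorescence (Ex 480/Em 530) recorded about 180 s for agonist-induced calcium release, before a 10 nM TRH EC20 addition for potentiator mode.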
D1 agonist: activates the human D1 dopamine receptor; P21728; HEK293 T-REx D1 cells, calcium flux, agonist mode; activation, % at 2 µM; 1% of 360,000 active; note: 0% is about no effect
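Inducible HEK293 T-REx D1 cells, force-coupled to calcium signalling, were plated at 4000 cells/well with tetracycline and held overnight at 30 C. After no-wash calcium dye loading, compound-evoked calcium rise over 180 s flagged agonists.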
TRHR enhancer: TRH receptor (human) allosteric enhancement; 0.66% of 360,000 active; TRHR cells, fluo-8 calcium fluorescence, EC20 TRH enhancement; enhancement, % at 2 µM; in the data active = enhancement above about 30%; note: 0% is about no effect
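TRHR-expressing cells loaded with fluo-8 calcium dye were read kinetically (ex 480/em 530) during compound addition, then stimulated with an EC20 of TRH (10 nM final). Enhancement of the Gq-mediated intracellular calcium response was scored.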
D1 PAM: enhances dopamine response at the human D1 receptor. potentiation, % at 10 µM. HEK293 TREx D1 cells, calcium flux, dopamine EC20 potentiation. P21728. 0.036% of 360,000 active; in the data active = potentiation above about 30%; note: 0% is about no effect
* marks the source's active call; other numbers are inactive results; . = not tested or not shown; ! = a repeat was not active. Most compounds without a hit are left out; they make up all but 4.7% or so of the library. Cut-off read from the data, not from the text of the source, unless noted: active = activation above about 30%; inactive = the rest.

SMILES | D1 antag | TRHR agonist | D1 agonist | TRHR enhancer | D1 PAM
CCc1cc(C(=O)Nc2c(C)nn(Cc3ccc(C)cc3)c2C)no1 | -9 | -2 | -1 | 3 | 2
Cc1ccc(C(=O)N(Cc2nnc(-c3ccc(Cl)cc3)o2)C2CC2)o1 | 1 | -2 | -1 | -14 | 2
C=Cc1ccc(Cn2c(=O)n(C)c(=O)c3sccc32)cc1 | -34* | -2 | 16 | -7 | -2
Cc1ccc(CNC(=O)CCc2c(C)c3ccc(O)c(C)c3oc2=O)cc1 | 9 | -1 | -1 | 1 | -1
COc1ccccc1NC(=O)c1nc(S(=O)(=O)Cc2ccccc2)ncc1Cl | -38* | -1 | 4 | -10 | -8
COc1ccc(C2=CC(c3c(C)nn(-c4ccccc4)c3Cl)n3nnnc3N2)cc1OC (stereo unspecified) | 22 | 1 | 5 | 18 | -2
OC[C@H]1O[C@@H](O[C@@H]2[C@@H](CO)O[C@@](O)(CO)[C@H]2O)[C@H](O)[C@@H](O)[C@H]1O | -36* | 2 | -1 | 5 | -7
O=C(COC(=O)c1cccc(S(=O)(=O)N2CCCCCC2)c1)Nc1ccccc1 | 19 | 1 | 6 | -1 | 8
O=C(CCc1nc2ccccc2c(=O)[nH]1)NCc1ccccn1 | -30* | 0 | 1 | 0 | -15
O=C(Nc1cccc(F)c1)c1ccc2snnc2c1 | -31* | 0 | 16 | 5 | -2
CCCCCCn1c(/C=C/c2ccccc2)nc2ccccc21 | -31* | 2 | 16 | -7 | -6
Cc1cc(C(=O)OCC(=O)N(C)c2ccccc2)ccc1[N+](=O)[O-] | -23 | -1 | 0 | 35* | -7
O=C(O)/C=C/c1ccc2noc(-c3ccccc3)c2c1 | 5 | 1 | 0 | 32* | -2
C[C@H](NC(=O)c1nc[nH]c1C(=O)NCCCCCNC(=O)OC(C)(C)C)C(=O)OCc1ccccc1 | -39* | 0 | 6 | -5 | -4
CC(=O)c1cc2c(cc1NC(=O)CSc1nc3ccccc3[nH]1)OCO2 | -5 | -1 | 0 | 3 | 0
Cc1ccc(S(=O)(=O)NC2CC(=O)N(c3ccc4c(c3)OCCO4)C2)cc1 (stereo unspecified) | 5 | 0 | 2 | 3 | -2
CCn1ccc2cc(S(=O)(=O)N3CCC(C(=O)NCCc4ccccc4Cl)CC3)ccc21 | -40* | 0 | 3 | 1 | 3
CCc1ccc(-c2cc(C)no2)cc1S(=O)(=O)Nc1cc(OC)c(OC)c(OC)c1 | -30 | 0 | 4 | -4 | 0
CCOc1ccc(/C=C/C(=O)Nc2ccc(C(N)=O)cc2)cc1OC | -3 | 1 | 5 | 3 | -7
CC(C)OCCCNc1ccc(N2C(=O)CCCC2=O)cc1[N+](=O)[O-] | 3 | 1 | 5 | 4 | 1
CCCN(CCC)CC(O)Cn1cc(/C=C/C(=O)c2ccc(OC)cc2)c2ccccc21 (stereo unspecified) | -41* | -2 | 128* | 0 | 7
O=C(O)CN1C(=O)/C(=C\c2ccccc2OCc2ccc(Cl)cc2Cl)SC1=S | 8 | -3 | 35* | 6 | -12
CCCN(CCC)CC(O)Cn1cc(/C=C/C(=O)c2cccs2)c2ccccc21 (stereo unspecified) | -21 | 8 | 94* | 9 | -6
O=C(N/N=C/C(Cl)=C/c1ccccc1)c1ccccn1 | -22 | 0 | 2 | -4 | -8
CN1/C(=C\P(=O)(N(C)C)N(C)C)C(C)(C)c2ccccc21 | -37* | 2 | 8 | -4 | -3
SMILES | D1 antag | TRHR agonist | D1 agonist | TRHR enhancer | D1 PAM
CCn1c(/C=C/c2ccccc2)nc2ccccc21 | -39* | 0 | -1 | -5 | -10
COc1cccc(CNC(=O)CCNS(=O)(=O)c2cccc3nsnc23)c1 | -73*! | -1 | 1 | -9 | -1
CCc1nn(CC(=O)NCCCOC)c(=O)c2cc3ccccc3n12 | 9 | 0 | 1 | -1 | -2
Cc1cccc(N2CCn3c2nc2c3c(=O)n(CCc3ccccc3)c(=O)n2C)c1 | -2 | -1 | 2 | -4 | -4
COC(=O)c1ccc(NC(=O)N2CCC(CN3CCc4ccccc4C3)CC2)cc1 | -8 | 0 | 24 | 3 | -1
NC(=O)CSc1nc2c(sc(=S)n2-c2ccccc2)c(=O)[nH]1 | -38* | 0 | 0 | 7 | 0
C=C(C(=O)Nc1ccccc1)c1ccc(C)cc1 | -49* | -1 | 4 | 2 | 3
CCOC(=O)C1(CCOc2ccccc2)CCN(Cc2ccc(O)c(OC)c2)CC1 | -24 | 2 | 16 | -2 | 4
CCOc1cc(C(=O)Nc2ccc3oc(-c4ccc(CC)cc4)nc3c2)cc(OCC)c1OCC | -11 | 1 | 4 | 36* | 0
Cc1cccc(N2CCN(CCNC(=O)Nc3ccc(Cl)cc3)CC2)c1C | -33* | 3 | 30* | 4 | -3
O=C(Nc1ccc([N+](=O)[O-])cc1)Nc1cnccn1 | -32* | 0 | 16 | -3 | -9
COc1cc(Cl)c(C)cc1NC(=O)c1cc2ccc3cccnc3c2[nH]1 | -8 | -2 | 2 | 6 | 0
c1ccc(C2CNCCc3ccccc32)cc1 (stereo unspecified) | -42* | 0 | 15 | -10 | -19
c1ccc(SCCN2CCc3ccccc3C2)cc1 | -73* | -1 | 1 | 15 | -2
Cc1ccc(C)c(Cn2cnc3c(cnn3-c3ccc(F)cc3)c2=O)c1 | -4 | -1 | 0 | -3 | -2
Cn1c(=O)n(Cc2ccc(Cl)cc2)c2ccccc21 | -33* | 0 | -3 | -7 | -5
O=[N+]([O-])c1cc(S(=O)(=O)NC2=NCCCCC2)ccc1NCC1CCCCC1 | -33* | -1 | 6 | -3 | 0
O=c1cc(-c2ccccc2)c2cc(Cl)c3c(c2o1)CN(Cc1ccccc1)CO3 | -1 | 9 | 10 | 3 | 0
Cc1cccc(OCc2nc(CC(=O)Nc3ccc(C)cc3C)cs2)c1 | 2 | -1 | 15 | 3 | 0
COc1ccc(/C=N/NC(=O)C(C)n2nnc3ccccc32)cc1OC (stereo unspecified) | -74* | 0 | 0 | 1 | -7
CCCCN(CC)CCNC(=O)CN1C(=O)COc2ccc(S(=O)(=O)N3CCOCC3)cc21 | 5 | 0 | 0 | -1 | 6
CCn1c(CNC(=O)C23CC4CC(CC(C4)C2)C3)nnc1SCC(=O)Nc1ccccc1 | 11 | 0 | -1 | -6 | -4
CC(C)C(=O)N1CCN(c2ccc(NC(=O)c3ccc([N+](=O)[O-])o3)cc2Cl)CC1 | -41* | -2 | 13 | -5 | -4
CCc1ccc(C(=O)Nc2ccc3nc(C)ccc3c2)cc1 | -31* | -1 | 2 | 4 | -10
O=C(C1CCN(S(=O)(=O)Cc2ccccc2)CC1)N1CCN(c2ncccn2)CC1 | 7 | 0 | 2 | -4 | 0
